{"source": "the supplement of paper PMC6555819"}
{"test_system": "VDR:RXRa (NR concentration 270 nM, RXRa partner concentration 90 nM)", "assay": "PBM binding z-score (relative to random genomic background probes); higher = stronger binding; sequences stand for … in GC…GCGATTGACAGCGTAGAATGAAGG", "procedure": "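Protein-binding microarray (Agilent 4x180K custom design, double-stranded 60-nt probes: 5' GC cap, 34-nt variable region, 24-nt constant primer region; full probe sequence given). Purified or IVT nuclear receptor:RXRα heterodimers (3:1 NR:RXRα, mostly 270:90 nM) or homodimers were incubated for 1 h in PBS with 2% milk and no ligand, then detected with Alexa488 antibodies. Fluorescence from o1-orientation probes (~5 replicates averaged) was converted to z-scores against 500 random hg19 background probes. Variable regions are seed direct-repeat (DR0–DR5) sites, all their single-nucleotide variants and half-site ablations.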"}
{"sequence": "CGATCTAGGTCACCAGGACAGTGAAGAGGTTGGA", "PBM binding z-score": 1.76}
{"sequence": "CGTCCAAGGTCAGCAGGTCAGAGAAAGCGACGTG", "PBM binding z-score": 3.98}
{"sequence": "CAATCTAGGTCAAAGGTCAAAGTCGAGCCAACCA", "PBM binding z-score": 6.74}
{"sequence": "TGGAGTAGGTTACGGGGGCATTCAGGGATGAAGA", "PBM binding z-score": 4.24}
{"sequence": "CCGAGTTGGTTACGAGGGGGCATTCAGTGCGAAT", "PBM binding z-score": 4.32}
{"sequence": "TCGAATAGGTTACGGGGGCATTCAGGGATGAAGA", "PBM binding z-score": 4.6}
{"sequence": "TCTAGGAGGACACGAAGGTCAGAGCTTTCCAGAG", "PBM binding z-score": 2.25}
{"sequence": "AGTCAAAGTTCATCTGGGTAACGTAAGATATGCT", "PBM binding z-score": 4.96}
{"sequence": "AAATGTAGGTTAGGGTCATTCAGAAAGTAGGGAA", "PBM binding z-score": 4.55}
{"sequence": "ATATGTAGGTTAGGTTCATTCAGAAAGTAGGGAA", "PBM binding z-score": 4.01}
{"sequence": "TAGCCTAGGTCAGATCGGGCGAGTATACGCTATA", "PBM binding z-score": 0.506}
{"sequence": "CCTTACGGGTCAGTGACAGGTTATAGCATTTGGA", "PBM binding z-score": 2.49}
{"sequence": "TGTCAAAGCTCAAAGGTAACGTAAGTATCCACAC", "PBM binding z-score": 0.171}
{"sequence": "ACTCGGAGGATAAAGGTCAGAGCTACGCCAGTGA", "PBM binding z-score": 2.36}
{"sequence": "CGAACTAGGTCACCAGGCCAGTGAAGAGGTTGGA", "PBM binding z-score": 1.71}
{"sequence": "CCTACTGGGCCAACAAGGTCATTGATGCCGATAA", "PBM binding z-score": 5.56}
{"sequence": "CGTCCAAGGTCAATGCAAGGTCAGTGAAAGCATT", "PBM binding z-score": 6.14}
{"sequence": "CCGAGTAGGTTACGAGGGGGAATTCAGTGCGAAT", "PBM binding z-score": 1.7}
{"sequence": "TCTGCTAGGTCAACGATGGTCAGCGAATCTGCTA", "PBM binding z-score": 1.66}
{"sequence": "CCGAGTAGGGTACGAGGGGGCATTCAGTGCGAAT", "PBM binding z-score": 4.33}
{"sequence": "ACTAGCAGGCCAAAGGTCACTCAAGATTAGTCCG", "PBM binding z-score": 4.05}
{"sequence": "ATCGAAAGGTCGACGAGTTGAGTATACACCGTTT", "PBM binding z-score": 6.08}
{"sequence": "CGAACTCGGTCAAAGGACAGTGAAAGGCGACGTA", "PBM binding z-score": 0.208}
{"sequence": "CCGAGTAGGTTACGAGGTGGCATTCAGTGCGAAT", "PBM binding z-score": 0.516}
{"sequence": "CACACTAGGTCAAGAGGTCAAAGTCCGCTTCCCG", "PBM binding z-score": 6.08}
{"sequence": "GGAACGAGCGCAAAGTTGATAGCATCTGTCGACG", "PBM binding z-score": -0.765}
{"sequence": "ATATGTAGGTTAGCGTCATTCAGAAAGTAGGGAA", "PBM binding z-score": 0.0435}
{"sequence": "CGAACTAGGTCACCAGGACAGTGTAGAGGTTGGA", "PBM binding z-score": 2.17}
{"sequence": "ACTAGCAGGCCAAGAGTCACTCAAGATTAGTCCG", "PBM binding z-score": -0.367}
{"sequence": "CCGAGTAGGTTACGAGGGGGCTTTCAGTGCGAAT", "PBM binding z-score": 2.13}
{"sequence": "AGTGAAAGTTCAGGACGAGGTAACGTAAAGCACG", "PBM binding z-score": 2.81}
{"sequence": "AGTCAAAATTCACTAGGTAACGTAAGATTCAGCT", "PBM binding z-score": 0.0665}
{"sequence": "CGAACTAGGTCACCAGGACCGTGAAGAGGTTGGA", "PBM binding z-score": 2.4}
{"sequence": "CGAACTAGGTGACCAGGACAGTGAAGAGGTTGGA", "PBM binding z-score": 0.673}
{"sequence": "CACACTAGGTCAAAGGTCAAAGTCGAGCCAACCA", "PBM binding z-score": 6.85}
{"sequence": "CCTACTGGGCCACGAAAGGTAATTGATTCAGTGA", "PBM binding z-score": -0.34}
{"sequence": "ACTTACGGGTCAACGGGGTTATAGCACGCGTATA", "PBM binding z-score": 7.87}
{"sequence": "CGTCCAAGGTCATGGGAGGTCAGTGAAGACAGAT", "PBM binding z-score": 7.07}
{"sequence": "CGAACTGGGTCACCAGGACAGTGAAGAGGTTGGA", "PBM binding z-score": 2.13}
{"sequence": "CGAACTAGGTCACCAGGACAGAGAAGAGGTTGGA", "PBM binding z-score": 2.04}
